HCV inhibitor – HCV inhibition | Huh7.5.1 HCVcc-Cre infection, luciferase reporter, 44 h | Potency, µM (series often up to 41.8 µM), hits mostly inhibitors | 340,000 compounds, 3.4% hits | AID 651820
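Cells (1,000/well) were plated 4 h before compound, then infected with HCVcc-Cre virus (~0.5 moi). After 44 h further culture, infection was read as luciferase luminescence following a 15 min substrate incubation at room temperature.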
MARV entry inh – Marburg virus entry inhibition; 300,000 compounds, 1.8% hits; Marburg virus pseudotyped entry inhibition, cell reporter; Potency, µM (series often up to 37.8 µM), usual class: inhibitors; AID 540276; calls by dose curve; tested in HEK293 cells
FMDV antiviral – antivirals against foot and mouth disease virus; FMDV antiviral cell-based qHTS; Potency, µM (doses to about 57.9 µM), hits mostly inhibitors; 410,000 compounds, 1.2% hits; calls by dose curve; tested in HEK293T cells; also: read-out not given here; nearly all actives have a fitted effect of over 45% in size
Sm TGR inh – blocks Schistosoma mansoni thioredoxin glutathione reductase; Potency, µM (highest dose often 114 µM), hits mostly inhibitors; 360,000 compounds, 3% hits; purified TGR, DTNB reduction, TNB absorbance 405 nm; Q962Y6; also: nearly all actives have a fitted effect of over 60% in size
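First, TGR (20 nM dispensed) and NADPH were mixed with compound. Second, a 15 min room-temperature incubation followed. Third, further NADPH and then DTNB were added to start the reaction. Finally, TNB absorbance was monitored kinetically.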
RE007 growth inh – less growth of the S. pombe RE007 Vpr strain. S. pombe RE007 Vpr strain, BacTiter-Glo ATP luminescence, 24 h. Potency, µM (top dose mostly 92.2 µM), usual class: inhibitors. 360,000 compounds, 0.21% hits. AID 651644; active = well fitted falling curve with a large enough effect; inconclusive = small, poorly fitted or top-dose-only effect; inactive = no such curve, though single readings can be large or run the other way; also: nearly all actives have a fitted effect of over 50% in size
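Fission yeast strain RE007, carrying one chromosomally integrated HIV-1 vpr copy, was seeded at OD 0.01 in PMG+AL medium with 23 nL pinned compound. After 24 h at 30 °C and 99% humidity, viability was read by BacTiter-Glo luminescence.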
LASV entry inh – inhibitors of Lassa virus binding or cell entry | Potency, µM (highest dose often 37.9 µM), usual class: inhibitors | AID 540256 | Lassa virus pseudotype entry inhibition, cell reporter | 300,000 compounds, 1.2% hits; calls by dose curve; tested in HEK293 cells; also: nearly all actives have a fitted effect of over 50% in size
Hits are given with their value; [ ] = remark or other dose. Only some compounds are listed: those with a hit (about 7.2% of all), similar ones and a draw of the others. Unless noted, calls follow the shape of the dose curve; as a rule, active = well fitted curve in the direction sought with a large enough effect; inconclusive = small, poorly fitted or top-dose-only effect, or another doubt; inactive = no such curve, though single readings can be large; an effect the other way counts as inactive or inconclusive.

For Cc1cccc(N(CC(=O)NCc2ccccc2)C(=O)Cn2nnc(-c3ccc(C)o3)n2)c1 the results were HCV inhibitor inactive, MARV entry inh inconclusive, FMDV antiviral inactive, Sm TGR inh inactive, RE007 growth inh inactive and LASV entry inh inactive.
`Cc1occc1-c1nnc(SCC(=O)N2CCCCC2)n1C` gave HCV inhibitor inactive, MARV entry inh inactive, FMDV antiviral inactive, Sm TGR inh inactive, RE007 growth inh inactive and LASV entry inh inactive.
For CC12CCC3C(CCC4(O)CC(O)CCC34C=NO)C1(O)CCC2C1=COC(=O)C1 (configuration not stated) the results were HCV inhibitor 2µM, MARV entry inh 0.18µM, FMDV antiviral inconclusive, RE007 growth inh inactive and LASV entry inh 0.25µM.
Screening O=c1[nH]c(-c2cccnc2)nc2sc(-c3ccccc3)cc12 returned HCV inhibitor inactive, MARV entry inh inactive, FMDV antiviral inactive, Sm TGR inh inconclusive, RE007 growth inh inactive and LASV entry inh inactive.
Screening COC(=O)c1cc(NC(=O)c2cc(-c3ccc(Cl)cc3)oc2C(F)(F)F)ccc1N1CCOCC1 returned HCV inhibitor inconclusive, MARV entry inh inconclusive, FMDV antiviral inactive, Sm TGR inh inactive, RE007 growth inh inactive and LASV entry inh inconclusive.
O=C(Cn1cc(COc2ccc3ccc(=O)oc3c2)nn1)c1ccc(O)cc1 was read as HCV inhibitor 2.5µM, FMDV antiviral inactive, RE007 growth inh inactive and LASV entry inh inconclusive.
Cc1ccc(S(=O)(=O)NNC(=S)NC(=O)c2ccc([N+](=O)[O-])cc2)cc1 was read as HCV inhibitor inactive, MARV entry inh inactive, FMDV antiviral inactive, Sm TGR inh 7.94µM, RE007 growth inh inactive and LASV entry inh inactive.
Screening O=C1/C(=C/c2cccnc2)SC(=S)N1CC1CCCO1 (configuration not stated) returned HCV inhibitor inactive, MARV entry inh inactive, FMDV antiviral inactive, Sm TGR inh inactive and RE007 growth inh inactive.
CCCCCCCN1C(Nc2ccccc2)=NC[C@@H]1Cc1ccccc1 was read as HCV inhibitor inconclusive, FMDV antiviral inconclusive, Sm TGR inh inactive and RE007 growth inh inactive.
For C(=C\c1ccco1)/C1=NN(c2ccccc2)C(c2ccco2)C1 (configuration not stated) the results were HCV inhibitor inactive, MARV entry inh inconclusive, FMDV antiviral inactive, Sm TGR inh 28.2µM, RE007 growth inh inactive and LASV entry inh inactive.
CCOC(=O)C1(Cc2cccc(OC)c2)CCN(Cc2ccc(C)s2)CC1 was read as HCV inhibitor inconclusive, MARV entry inh 5µM, FMDV antiviral inconclusive, Sm TGR inh inactive, RE007 growth inh inactive and LASV entry inh 4.5µM.
Screening Cn1c(=O)[nH]c(=O)c2c1nc([N+](=O)[O-])n2Cc1ccccc1 returned HCV inhibitor inactive, MARV entry inh inconclusive, FMDV antiviral 7.9µM, Sm TGR inh 1.8µM, RE007 growth inh inactive and LASV entry inh inconclusive.
`CCC1=Nc2cc(C(=O)NCc3ccccc3OC)ccc2Sc2ccc(Cl)cc21` gave FMDV antiviral inactive, Sm TGR inh inactive and LASV entry inh inactive.
O=S(=O)(Nc1ccc2c(c1)nc1n2CCN(Cc2ccccc2)C1)c1ccc(Cl)cc1 was read as HCV inhibitor 11µM, MARV entry inh inactive, FMDV antiviral inactive, Sm TGR inh inactive, RE007 growth inh inactive[3.69 µM] and LASV entry inh inactive.
N#Cc1c(C#N)c(SSc2c(C#N)c(C#N)c(N)n2-c2ccccc2)n(-c2ccccc2)c1N was read as HCV inhibitor inconclusive, MARV entry inh inconclusive, FMDV antiviral 40µM, RE007 growth inh inactive and LASV entry inh inactive.
CNc1ncnc2c1ncn2[C@H]1CN(Cc2cccc3ccccc23)C[C@@H](CO)O1 was read as FMDV antiviral inactive and RE007 growth inh inactive.
For O=C(c1ccc(-c2cccc([N+](=O)[O-])c2)o1)N1CCN(c2ccc([N+](=O)[O-])cc2)CC1 the results were HCV inhibitor inconclusive, MARV entry inh inconclusive, FMDV antiviral inconclusive, Sm TGR inh inactive, RE007 growth inh inactive and LASV entry inh inactive.
